What all share (design): species or system human, MV4-11 + K-562 + COLO205 + SK-N-BE2 + OVCAR-8
The subject of one assay is MDN1. To be noted: read-out: apparent Kd, n = 1.
The subject of a further assay is RAB14. To be noted: read-out: apparent Kd, n = 1.
The subject of another assay is IRAK4. To be noted: read-out: apparent Kd, compound concentrations: 100 nM and 1000 nM (sheet 'Samples'), n = 1.
The next assay has as its system TESK2. To be noted: read-out: apparent Kd, n = 1.
The test system of a further assay is PRKCD. As to conditions: read-out: apparent Kd, compound concentrations: 100 nM and 1000 nM (sheet 'Samples'), n = 1.
A further assay relates to BMPR2. To be noted: read-out: apparent Kd, compound concentrations: 100 nM and 1000 nM (sheet 'Samples'), n = 1.
In the next assay the test system is AKT3. To be noted: read-out: apparent Kd, n = 1.
The test system of the next assay is MAP3K4. To be noted: read-out: apparent Kd, n = 1.
A further assay relates to ATR. As to conditions: read-out: apparent Kd, n = 1.
The subject of another assay is MCM5. To be noted: read-out: apparent Kd; compound concentrations:100 nM and 1000 nM (sheet 'Samples'); n = 1.
The next assay deals with TP53RK. To be noted: read-out: apparent Kd, n = 1.
The test system of the next assay is SPR. To be noted: read-out: apparent Kd, compound concentrations: 100 nM and 1000 nM (sheet 'Samples'), n = 1.
The next assay deals with ACLY. As to conditions: read-out: apparent Kd, compound concentrations: 100 nM and 1000 nM (sheet 'Samples'), n = 1.
Another assay relates to PLK1. As to conditions: read-out: apparent Kd, n = 1.
The test system of a further assay is CIT. As to conditions: read-out: apparent Kd, n = 1.
Another assay concerns CDK9. To be noted: read-out: apparent Kd; compound concentrations:100 nM and 1000 nM (sheet 'Samples'); n = 1.
In another assay the test system is ADK. To be noted: read-out: apparent Kd, n = 1.
The next assay concerns PRKD1. As to conditions: read-out: apparent Kd, n = 1.
In another assay the test system is TTK. As to conditions: read-out: apparent Kd, compound concentrations: 100 nM and 1000 nM (sheet 'Samples'), n = 1.
A further assay concerns CAMK2B. As to conditions: read-out: apparent Kd, n = 1.
[1] abbreviates: compound concentrations:100 nM and 1000 nM (sheet 'Samples').

Drawing on article PMC11062922 (Nature Chemical Biology, 2023), this text covers potency estimated from few doses for 40 molecules.

Like-named read-outs stand apart in the source and are kept apart here.

On to `COc1ccc(Nc2nccc(N3CCC(NC(=O)Nc4ccc5c(c4)OCO5)C3)n2)cc1` (stereo not drawn) [GSK1379745A], for which the potency estimated from few doses in the assay on MDN1 (compound concentrations: 100 nM and 1000 nM (sheet 'Samples'), CATDS: 4.1972847016179399E-2) is 1360 nM; in the assay on RAB14 (compound concentrations: 100 nM and 1000 nM (sheet 'Samples'), CATDS: 3.8007636055388601E-2), 1680 nM.

With `Cl.O=C1N=C(NCc2ccccn2)S/C1=C\c1ccc2ncccc2c1` [RO4874953-001], the potency estimated from few doses in the assay with IRAK4 (CATDS: 7.1454413714057002E-2) is 1930 nM. For the molecule `CCn1cc(-c2ccnc3[nH]c(-c4cccc(CN(C)C)c4)cc23)c(-c2ccc(NC(=O)N(C)C)cc2)n1` [GSK1070916], the potency estimated from few doses is 2000 nM in the assay with MDN1 (setting [1]) and 1310 nM in the assay on TESK2 (setting [1]). For `Cn1cc(C2=C(c3cn(CCCO)c4ccccc34)C(=O)NC2=O)c2ccccc21` [RO0317377-000], the potency estimated from few doses with PRKCD (CATDS: 9.7795114941797295E-2) was 2020 nM. For `COc1cc(Nc2ccnc3cc(-c4ccncc4)ccc23)cc(OC)c1OC.Cl` [GW494610A], the potency estimated from few doses in the assay with BMPR2 (CATDS: 2.09550401545208E-2) is 2200 nM.

With `O=C1N=C(NCc2cccs2)SC1Cc1ccc2ncccc2c1` (stereo not drawn) [RO4629078-000], the potency estimated from few doses in the assay on PRKCD (CATDS: 8.2287657459755997E-3) is 1170 nM. As to `Cl.Cl.Cl.c1ccc(Oc2ccc(Nc3ccnc4cc(-c5ccc(CN6CCNCC6)o5)ccc34)cc2)nc1.c1ccc(Oc2ccc(Nc3ccnc4cc(-c5ccc(CN6CCNCC6)o5)ccc34)cc2)nc1` [GW567142A], the potency estimated from few doses in the assay with AKT3 (compound concentrations: 100 nM and 1000 nM (sheet 'Samples'), CATDS: 1.96345458497789E-2) was 1220 nM.

Take `CCN(CC)CCOc1ccc(Nc2ncc3cc(-c4c(Cl)cccc4Cl)c(=O)n(C)c3n2)cc1` [SB-601273]: the potency estimated from few doses in the assay with MAP3K4 (setting [1]) was 640 nM. In the case of `Cc1cccc(-c2cc(-c3c[nH]nc3-c3ccccn3)ccn2)c1` [GW679395X], the potency estimated from few doses in the assay with ATR (setting [1]) is 784 nM; with MCM5, 2220 nM. Consider `CCc1nc(-c2cccc(N(C)S(=O)(=O)c3ccccc3)c2)c(-c2ccnc(Nc3ccc(N4CCN(C(C)=O)CC4)nc3)n2)s1` [GSK1645895A], for which the potency estimated from few doses in the assay with TP53RK (compound concentrations: 100 nM and 1000 nM (sheet 'Samples'), CATDS: 0.13765543946778) is 1940 nM. Turning to `Cc1ccc(O)cc1Nc1ccnc2cc(-c3ccccn3)ccc12.Cl` [GW440139A], in the assay on SPR (CATDS: 2.8512814896169001E-2), the potency estimated from few doses was 683 nM. As for `CC(=O)N1CCN(c2ccc(Nc3nccc(-c4sc(C(C)C)nc4-c4cccc(NS(=O)(=O)c5cccc(Cl)c5)c4)n3)cn2)CC1` [GSK1660437A], in the assay on ACLY (CATDS: 3.7699367281675798E-2), the potency estimated from few doses is 1770 nM. As to `Cn1cc(-c2cnc(N)c3c(-c4ccc5c(c4)CCN5C(=O)Cc4ccccc4)csc23)cn1` [GSK2593074A], the potency estimated from few doses in the assay on MCM5 was 1530 nM.

On to `N#Cc1cnc2cc(-c3cnc(CNCCN4CCOCC4)s3)ccc2c1Nc1ccc(Oc2ccccc2)cc1` [GW664114X], for which the potency estimated from few doses in the assay with MAP3K4 (compound concentrations: 100 nM and 1000 nM (sheet 'Samples'), CATDS: 5.1499823560292202E-2) was 914 nM.

On to `COc1cc2ncn(-c3cc(OCc4ccncc4)c(C(N)=O)s3)c2cc1OC` [GSK336313A], for which the potency estimated from few doses with PLK1 (setting [1]) is 686 nM.

For `CS(=O)(=O)c1ccc(-c2cnc(N)c(C(=O)Nc3ccccc3)n2)cc1` [VE-821], the potency estimated from few doses in the assay on ATR (compound concentrations: 100 nM and 1000 nM (sheet 'Samples'), CATDS: 0.19985195991101001) is 648 nM. Regarding `CNc1nccc(-c2c(-c3ccc(F)cc3)ncn2C2CCN(C)CC2)n1` [SB-222903], in the assay on CIT (setting [1]), the potency estimated from few doses was 670 nM. Consider `N#Cc1cccc(Nc2nccc(-c3cnn4ncccc34)n2)c1` [GW778894X], for which, in the assay on CDK9, the potency estimated from few doses was 3.72 nM. Consider `COc1cc2ncn(-c3cc(OCc4cccs4)c(C(N)=O)s3)c2cc1OC` [GSK312948A], for which the potency estimated from few doses in the assay with ADK (setting [1]) was 863 nM. In the case of `Nc1nc(N)c2nc(-c3ccccc3)[nH]c2n1` [SKF-12778], the potency estimated from few doses was 520 nM in the assay with ATR (setting [1]), 2160 nM with MCM5 and 1300 nM with RAB14 (setting [1]). For the molecule `CC(C)c1nc(-c2ccc(F)c(NS(=O)(=O)c3c(F)cccc3F)c2)c(-c2ccnc(Nc3ccc(N4CCOCC4)nc3)n2)s1` [GSK1804250A], in the assay with PRKD1 (setting [1]), the potency estimated from few doses was 1140 nM. Turning to `CN1CCN(Cc2ccc(NC(=O)Nc3ccc(N(C)c4ccnc(Nc5ccc(CS(C)(=O)=O)cc5)n4)cc3)cc2)CC1.Cl` [GW827654A], in the assay on MAP3K4 (compound concentrations: 100 nM and 1000 nM (sheet 'Samples'), CATDS: 3.4818891633212903E-2), the potency estimated from few doses was 1770 nM. In the case of `CNC(=O)c1ccccc1Nc1nc(Nc2cccc(CS(C)(=O)=O)c2)ncc1C.O=CO` [GSK1520489A], the potency estimated from few doses is 672 nM in the assay with BMPR2 (CATDS: 1.16298732818768E-2), 1870 nM in the assay with IRAK4 (CATDS: 9.4049632429945695E-3) and 749 nM with SPR (CATDS: 1.1311991214782401E-2). With `CC(=O)c1c(-c2ccncc2)[nH]c(-c2ccncc2)c1C` [GW493036X], the potency estimated from few doses in the assay with ADK (setting [1]) is 1760 nM; in the assay with CDK9, 154 nM; in the assay on CIT (setting [1]) it was 173 nM. For `NC(=O)c1sc(-n2cnc3ccc(C(F)(F)F)cc32)cc1OCc1ccccc1Br` [GW853606X], in the assay with PLK1 (compound concentrations: 100 nM and 1000 nM (sheet 'Samples'), CATDS: 0.32728933930944998), the potency estimated from few doses was 1020 nM. `COc1ccc(-c2nn3ncccc3c2-c2ccnc(Nc3ccc4c(c3)OCCO4)n2)cc1` [GW827106X]: the potency estimated from few doses with TTK (CATDS: 4.8165403785390797E-2) is 1630 nM. As to `Cc1ccc(NC(=O)Nc2ccccc2)cc1-c1ccc(C(=O)Nc2ccncc2)cc1` [GSK1398471A], the potency estimated from few doses with PRKD1 (compound concentrations: 100 nM and 1000 nM (sheet 'Samples'), CATDS: 0.105821439316495) is 1680 nM. In the case of `COc1cc2ncn(-c3cc(OCc4sccc4Cl)c(C(N)=O)s3)c2cc1OC` [GSK448459A], in the assay with PLK1 (setting [1]), the potency estimated from few doses is 81.2 nM. With `Nc1c(C(=O)c2ccccc2)cnn1-c1ccc(F)cc1` [RO1151246-000], the potency estimated from few doses with AKT3 (setting [1]) is 1420 nM; in the assay with TP53RK (setting [1]) it was 1850 nM.

For `O=C1NC(=O)C(c2cccc(Cl)c2)=C1Nc1ccc(O)c(Cl)c1` [SB-409514], in the assay on ACLY (CATDS: 0.38429140901440101), the potency estimated from few doses is 1000 nM. With `COc1ccc(C2=C(c3cn(C)c4ccccc34)C(=O)NC2=O)cc1OC` [RO3206363-000], the potency estimated from few doses in the assay with PRKD1 (compound concentrations: 100 nM and 1000 nM (sheet 'Samples'), CATDS: 5.5883212244700199E-2) is 347 nM. `Fc1cccc(COc2ccc(Nc3ncncc3C#Cc3ccccc3)cc2Cl)c1` [GW651576X]: the potency estimated from few doses with TTK (CATDS: 4.4346947520248398E-2) is 2370 nM. As to `COc1cc(F)c(F)c(F)c1C(=O)c1cnc(NC2CCN(S(C)(=O)=O)CC2)nc1N` [RO4600703-000], the potency estimated from few doses with CDK9 was 349 nM. On to `COc1ccc(Nc2nccc(N3CCC(NC(=O)Nc4cccc(OC)c4)C3)n2)cc1` (stereo not drawn) [GSK1379742A], for which the potency estimated from few doses in the assay on ADK (compound concentrations: 100 nM and 1000 nM (sheet 'Samples'), CATDS: 0.15674492121070999) is 1070 nM; in the assay with TP53RK (compound concentrations: 100 nM and 1000 nM (sheet 'Samples'), CATDS: 0.10793216189185099), 2270 nM.

Take `Cn1cc(C2=C(c3cccc([N+](=O)[O-])c3)C(=O)NC2=O)c2ccccc21` [RO0317474-000]: the potency estimated from few doses in the assay with CAMK2B (compound concentrations: 100 nM and 1000 nM (sheet 'Samples'), CATDS: 0.20512519327704001) was 717 nM. For the molecule `Fc1ccc(-c2ncn(C3CCNCC3)c2-c2ccnc(Oc3ccc4c(c3)OCO4)n2)cc1` [SB-250715], the potency estimated from few doses with AKT3 (setting [1]) was 2290 nM.

On to `COc1cc(N2CCN(C(C)C)CC2)ccc1Nc1nc(Nc2cccc(F)c2C(=O)O)c2cc[nH]c2n1` [GSK1819799A], for which the results for the potency estimated from few doses in the assay with ACLY (CATDS: 4.2702759645578299E-2), with SPR (CATDS: 4.2652137830011101E-2) and with TTK (CATDS: 6.5910432506735395E-2) were 2000 nM, 2000 nM and 662 nM, respectively. For `Cl.Oc1ccc2ncnc(Nc3ccc(OCc4ccccc4)cc3)c2c1` [GI262866A], the potency estimated from few doses in the assay on CAMK2B (setting [1]) is 391 nM. Consider `COc1cccc(C2=C(c3cn(C)c4c(C)cccc34)C(=O)NC2=O)c1` [RO3301012-000], for which, in the assay on CAMK2B (compound concentrations: 100 nM and 1000 nM (sheet 'Samples'), CATDS: 0.15582522082394101), the potency estimated from few doses was 642 nM. For `Nc1ncnc2c1ncn2-c1cccc(F)c1` [SKF-97560], the potency estimated from few doses is 1490 nM in the assay with CIT (compound concentrations: 100 nM and 1000 nM (sheet 'Samples'), CATDS: 3.19087660473499E-2); 828 nM with TESK2 (compound concentrations: 100 nM and 1000 nM (sheet 'Samples'), CATDS: 3.8437234907131197E-2).
